Assay results from PubChem BioAssay (NCATS).
Values joined by “and” are separate entries in the source; they are usually repeats but may differ in a detail not shown here. Equal entries are not always repeated. Results filed as inconclusive are left out. Entries that show only a call come without a potency. Where a structure was tested more than once in an assay, its records may differ in their call. Active and inactive are the calls of the source. Unless noted, calls follow the shape of the full dose curve.

Assays:
[1] = Cytotoxicity counterscreen for inhibitors of SARS-CoV-2 cell entry (AID 1645845); conditions: cell viability (SARS-CoV-2 entry assay cells); series mostly up to 57.1 µM; also: nearly all actives have a fitted effect of over 50% in size; also: potency is read from the fitted curve at half-maximal effect
How it was run: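 Counterscreen run in the same HEK293-ACE2 line as the pseudotyped-particle entry assay, without particles. Viability after 48 h at 37 C was read as ATP luminescence, scaled between cell-containing and cell-free wells.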

[2] = Primary qHTS to identify inhibitors of SARS-CoV-2 cell entry (AID 1645846); conditions: SARS-CoV-2 pseudovirus cell entry assay, luminescence; activity change, negative = inhibition: at 57.1 µM (top of the series) unless noted; series mostly up to 57.1 µM; also: nearly all actives have a fitted effect of over 45% in size; also: potency is read from the fitted curve at half-maximal effect
How it was run: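 HEK293-ACE2 (Expi293F, stable hACE2), 1500 cells/well, o/n 37C; cpd 23 nL pin, 1 h; MLV-PP w/ SARS-CoV-2-S (Wuhan-Hu-1, Δ19 C-term); 48 h 37C; Bright-Glo luminescence; normalized vs S-PP and bald PP.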

[3] = VSVG counterscreen qHTS to identify inhibitors of SARS-CoV-2 cell entry (AID 1645847); conditions: VSV-G pseudotyped particle entry, luciferase; series mostly up to 57.2 µM; also: nearly all actives have a fitted effect of over 65% in size; also: potency is read from the fitted curve at half-maximal effect
How it was run: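 Expi293F/hACE2 cells, overnight plating; cpd 1 h, 37C/5% CO2; + VSV-G PP (MLV pseudotyping), 48 h; supernatant removed, Bright-Glo luciferase read. Norm: VSV-G PP and bald PP wells.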

[4] = Primary qHTS for inhibitors of nuclear receptor binding SET domain protein 2 (NSD2) in an isogenic RCH-ACV NSD2 p.E1099K mutant (9B) (AID 1645876; active = well fitted curve in the direction sought with a large enough effect; an effect the other way counts as inactive or inconclusive; also: nearly all actives have a fitted effect of over 70% in size); conditions: RCH-ACV NSD2 E1099K (9B) viability, CellTiter-Glo, 72 h; series mostly up to 44.9 µM
[5] = Primary qHTS for inhibitors of nuclear receptor binding SET domain protein 2 (NSD2) in an RCH-ACV wild type WT cells (2C) (AID 1645877; active = well fitted curve in the direction sought with a large enough effect; an effect the other way counts as inactive or inconclusive; also: nearly all actives have a fitted effect of over 70% in size; also: potency is read from the fitted curve at half-maximal effect); conditions: RCH-ACV (leukaemia line) NSD2 WT (2C) viability, CellTiter-Glo, 72 h; series mostly up to 44.9 µM

## C[C@@H]1CCC[C@H](C)N1CCCC(O)(c1ccccc1)c1ccccn1 (stereo partly specified)
[1]
  Potency: inactive
[2]
  activity change, negative = inhibition: -1.1%

## C[C@]12CCC(=O)C=C1[C@@H]1C[C@@H]1[C@H]1[C@@H]3[C@@H]4C[C@@H]4[C@@]4(CCC(=O)O4)[C@@]3(C)CC[C@@H]12
[1]
  Potency: inactive
[2]
  activity change, negative = inhibition: 0.82% and 2.72%

## CCOC(=O)NNc1nncc2ccccc12
[1]
  Potency: inactive
[2]
  Potency: inactive

## Cc1ccc(=O)n(-c2ccccc2)c1
[1]
  Potency: inactive
[2]
  Potency: inactive

## CC/C(=C(/CC)c1ccc(O)cc1)c1ccc(O)cc1
[1]
  Potency: inactive
[2]
  Potency: 17.8 µM (active)

## Nc1ccc(S(=O)(=O)Nc2cnc3ccccc3n2)cc1
[1]
  Potency: inactive
[2]
  Potency: inactive

## O=C1OC2(c3ccc(O)cc3Oc3cc(O)ccc32)c2ccccc21
[1]
  Potency: inactive
[2]
  Potency: inactive

## CC(=O)Oc1c(C)c(C)c2c(c1C)CC[C@@](C)(CCC[C@H](C)CCC[C@H](C)CCCC(C)C)O2
[1]
  Potency: inactive
[2]
  Potency: inactive

## CC(C)Cc1ccc(C(C)C(=O)OCc2ccccn2)cc1 (stereo unspecified)
[1]
  Potency: inactive
[2]
  activity change, negative = inhibition: -13.1%

## CC(C)c1cc2c(cc1S(=O)(=O)O)[C@@]1(C)CCC[C@@](C)(C(=O)O)[C@@H]1CC2
[1]
  Potency: inactive
[2]
  activity change, negative = inhibition: -22.9%

## COC(=O)C1=C(C)NC(C)=C(C(=O)OCCN2CCN(C(c3ccccc3)c3ccccc3)CC2)C1c1cccc([N+](=O)[O-])c1 (stereo unspecified)
[1]
  Potency: inactive
[2]
  Potency: 17.8 µM (active)

## CC(=C(CCOC(=O)C(C)C)SSC(CCOC(=O)C(C)C)=C(C)N(C=O)Cc1cnc(C)nc1N)N(C=O)Cc1cnc(C)nc1N
[1]
  Potency: inactive
[2]
  Potency: inactive

## Cn1cnc2c1c(=O)[nH]c(=O)n2C
[1]
  Potency: inactive
[2]
  Potency: inactive

## NS(=O)(=O)c1cc2c(cc1Cl)CN(C1CCCCC1)C2=O
[1]
  Potency: inactive
[2]
  Potency: inactive

## CCN(CC)CC(=O)OCC(=O)[C@@]1(O)CC[C@H]2[C@@H]3CCC4=CC(=O)CC[C@]4(C)[C@H]3[C@@H](O)C[C@@]21C
[1]
  Potency: inactive
[2]
  Potency: inactive

## CCOc1c(N2CCOCC2)cnn(C)c1=O
[1]
  Potency: inactive
[2]
  Potency: inactive

## CC(=O)OCC(=O)[C@@]1(O)CC[C@H]2[C@@H]3CCC4=CC(=O)C=C[C@]4(C)[C@H]3[C@@H](O)C[C@@]21C
[1]
  Potency: inactive
[2]
  Potency: inactive

## C[C@H]1NCc2cc(-c3ccc4c(=O)c(C(=O)O)cn(C5CC5)c4c3OC(F)F)ccc21
[1]
  Potency: inactive
[2]
  activity change, negative = inhibition: -12.7% [at 27.1 µM]

## CCOC(=O)c1ccc(NC(=O)CN2CCCCC2)cc1
[1]
  Potency: inactive
[2]
  activity change, negative = inhibition: -7.85%

## NS(=O)(=O)c1cc(C(=O)O)c(NCc2ccco2)cc1Cl
[1]
  Potency: inactive
[2]
  Potency: inactive

## Cc1cccc(N(C)C(=S)Oc2ccc3ccccc3c2)c1
[1]
  Potency: inactive
[2]
  activity change, negative = inhibition: -10.5% and -29.1%

## NC(=O)Cc1cccc(C(=O)c2ccccc2)c1N
[1]
  Potency: inactive
[2]
  Potency: inactive

## Cc1[nH]c(C)c(Cl)c(=O)c1Cl
[1]
  Potency: inactive
[2]
  Potency: inactive

## C[C@]12CCC(=O)C=C1CC[C@@H]1[C@@H]2[C@@H](O)C[C@@]2(C)[C@H]1CC[C@]2(O)C(=O)CO
[1]
  Potency: inactive
[2]
  Potency: inactive
  activity change, negative = inhibition: 4.28%

## CC[C@H](NC(C)C)[C@H](O)c1ccc(O)c2[nH]c(=O)ccc12
[1]
  Potency: inactive
[2]
  Potency: inactive
  activity change, negative = inhibition: 1.27%

## CCCc1ncc(C[n+]2ccccc2C)c(N)n1
[1]
  Potency: inactive
[2]
  activity change, negative = inhibition: 0.0229%

## O=c1[nH]c(=O)n([C@H]2C[C@H](O)[C@@H](CO)O2)cc1C(F)(F)F
[1]
  Potency: inactive
[2]
  activity change, negative = inhibition: -93.8%
[3]
  Potency: 0.242 µM (active)

## CN(C(=O)c1c(O)c2ccccc2n(C)c1=O)c1ccccc1
[1]
  Potency: inactive
[2]
  activity change, negative = inhibition: -55.9%
[3]
  Potency: inactive

## CCOC(=O)[C@H](CCc1ccccc1)N[C@H]1CS[C@H](c2cccs2)CN(CC(=O)O)C1=O
[1]
  Potency: inactive
[2]
  Potency: inactive
  activity change, negative = inhibition: -4.69%

## C[C@H]1C[C@H]2[C@@H]3CCC4=CC(=O)C=C[C@]4(C)[C@H]3C(=O)C[C@]2(C)[C@@]1(O)C(=O)CO
[1]
  Potency: inactive
[2]
  Potency: inactive
  activity change, negative = inhibition: 4.44%

## CCC(=O)O[C@]1(C(=O)CCl)[C@@H](C)C[C@H]2[C@@H]3CCC4=CC(=O)C=C[C@]4(C)[C@@]3(F)[C@@H](O)C[C@@]21C
[1]
  Potency: inactive
[2]
  Potency: inactive
  activity change, negative = inhibition: -9.65%

## CN(C)CCOC(c1ccccc1)c1ccc(Br)cc1 (stereo unspecified)
[1]
  Potency: inactive
[2]
  activity change, negative = inhibition: -67.2%
[3]
  Potency: 2.71 µM (active)

## CC(C)OC(=O)C(C(=O)OC(C)C)=C1SC=CS1
[1]
  Potency: inactive
[2]
  Potency: inactive
  activity change, negative = inhibition: -9.44%

## COc1ccc(-c2cc(C(F)F)nn2-c2ccc(S(N)(=O)=O)cc2)cc1F
[1]
  Potency: inactive
[2]
  activity change, negative = inhibition: 1.11%

## CCN(CC)CCOc1ccc(/C(=C(\Cl)c2ccccc2)c2ccccc2)cc1
[1]
  Potency: inactive
[2]
  activity change, negative = inhibition: 4.38%
[3]
  Potency: 8.57 µM (active)

## COc1ccc(CN2CCNCC2)c(OC)c1OC
[1]
  Potency: inactive
[2]
  Potency: inactive
[4]
  Potency: inactive

## O=C(O)c1cccc(-c2noc(-c3ccccc3F)n2)c1
[1]
  Potency: 6.31 µM (active)
[2]
  Potency: inactive
  activity change, negative = inhibition: -78%

## CN1CCC(=C2c3ccccc3CCc3sccc32)CC1
[1]
  Potency: inactive
[2]
  Potency: 14.1 µM (active)
[3]
  Potency: 12.1 µM (active)

## CCCc1cc(C(N)=S)ccn1
[1]
  Potency: inactive
[2]
  Potency: inactive
  activity change, negative = inhibition: -4.59%

## CCCSS/C(CCO)=C(\C)N(C=O)Cc1cnc(C)nc1N
[1]
  Potency: inactive
[2]
  activity change, negative = inhibition: -57.5%
[3]
  Potency: inactive

## CN1CC(=O)N2[C@H](c3ccc4c(c3)OCO4)c3[nH]c4ccccc4c3C[C@@H]2C1=O
[1]
  Potency: inactive
[2]
  Potency: inactive
  activity change, negative = inhibition: -9.6%

## CCCCCCOC(=O)NC(=N)c1ccc(NCc2nc3cc(C(=O)N(CCC(=O)OCC)c4ccccn4)ccc3n2C)cc1
[1]
  Potency: inactive
[2]
  Potency: 22.4 µM (active)
  activity change, negative = inhibition: -62%
[3]
  Potency: 4.82 µM (active)

## O=C(O)C(=O)Nc1cccc(-c2nn[nH]n2)c1
[1]
  Potency: inactive
[2]
  Potency: inactive
  activity change, negative = inhibition: -0.181%

## N=C(N)c1ccc2cc(OC(=O)c3ccc(N=C(N)N)cc3)ccc2c1
[1]
  Potency: inactive
[2]
  Potency: inactive
  activity change, negative = inhibition: -3.1%

## CCOCC(O)COc1ccc(NC(=O)CC[S+](C)C)cc1 (stereo unspecified)
[1]
  Potency: inactive
[2]
  Potency: inactive
  activity change, negative = inhibition: -2.31%

## C#C[C@]1(O)CC[C@H]2[C@@H]3[C@H](C)CC4=C(CCC(=O)C4)[C@H]3CC[C@@]21C
[1]
  Potency: inactive
[2]
  Potency: inactive
  activity change, negative = inhibition: -14.1%

## CCCCNc1cc(C(=O)O)cc(S(N)(=O)=O)c1Oc1ccccc1
[1]
  Potency: inactive
[2]
  Potency: inactive
  activity change, negative = inhibition: -16.4%

## NCCc1cnc[nH]1
[1]
  Potency: inactive
[2]
  Potency: inactive
  activity change, negative = inhibition: 0.209%

## O=C(NCC1CN(c2ccc(N3CCOCC3=O)cc2)C(=O)O1)c1ccc(Cl)s1 (stereo unspecified)
[1]
  Potency: inactive
[2]
  activity change, negative = inhibition: -26.5% and -55.1%
[3]
  Potency: 1.71 µM (active)

## COc1ccc2[nH]c(S(=O)Cc3ncc(C)c(OC)c3C)nc2n1 (stereo unspecified)
[1]
  Potency: inactive
[2]
  Potency: inactive
  activity change, negative = inhibition: -10.1%

## C/C=C/C(=O)N(CC)c1ccccc1C
[1]
  Potency: inactive
[2]
  Potency: inactive
  activity change, negative = inhibition: -9.15%

## CCOC(=O)C(C)(C)Oc1ccc(Cl)cc1
[1]
  Potency: inactive
[2]
  Potency: inactive
  activity change, negative = inhibition: -63%
[3]
  Potency: 12.1 µM (active)

## c1ccc([C@H]2CN3CCSC3=N2)cc1
[1]
  Potency: inactive
[2]
  Potency: inactive
  activity change, negative = inhibition: -16.1%

## CCCN(CCC)C(=O)C(CCC(=O)O)NC(=O)c1ccccc1 (stereo unspecified)
[1]
  Potency: inactive
[2]
  Potency: inactive
  activity change, negative = inhibition: 2.74%

## O=S(=O)(c1cccc2cnccc12)N1CCCNCC1
[1]
  Potency: inactive
[2]
  Potency: inactive
  activity change, negative = inhibition: -0.418%

## Cc1cc(C(C)(C)C)c(O)c(C)c1CC1=NCCN1
[1]
  Potency: inactive
[2]
  Potency: inactive
  activity change, negative = inhibition: -17.1%

## CCCCC(CC)COC(=O)C(C#N)=C(c1ccccc1)c1ccccc1 (stereo unspecified)
[1]
  Potency: inactive
[2]
  activity change, negative = inhibition: -96.1%
[3]
  Potency: 21.5 µM (active)

## OC[C@H]1O[C@@H](O[C@@H]2[C@@H](CO)O[C@](O)(CO)[C@H]2O)[C@H](O)[C@@H](O)[C@H]1O
[1]
  Potency: inactive
[2]
  Potency: inactive
  activity change, negative = inhibition: -4.13%

## O=c1oc2c(O)c(O)cc3c(=O)oc4c(O)c(O)cc1c4c23
[1]
  Potency: inactive
[2]
  Potency: inactive
  activity change, negative = inhibition: -5.97% [at 27.1 µM]

## Cc1cc(C(C)(C)C)cc(C)c1CC1=NCCN1
[1]
  Potency: inactive
[2]
  Potency: inactive
  activity change, negative = inhibition: -16.7%

## NC(=O)c1ncn([C@@H]2O[C@H](CO)[C@@H](O)[C@H]2O)c1N
[1]
  Potency: inactive
[2]
  Potency: inactive
  activity change, negative = inhibition: -18.5%

## Cc1cc(=O)oc2cc(O)ccc12
[1]
  Potency: inactive
[2]
  Potency: inactive
  activity change, negative = inhibition: -8.91%

## COP(=O)(OC)C(O)C(Cl)(Cl)Cl (stereo unspecified)
[4]
  Potency: inactive
[5]
  Potency: inactive

## C[C@@H]1CC[C@H]2[C@@H](C)C(=O)O[C@@H]3O[C@@]4(C)CC[C@@H]1[C@]32OO4
[5]
  Potency: 5.25 µM (active)
